# Where two headings read alike, the source gives them in different places.
# Columns and labels:
# AAK1 = conditions: n = 1
# ABL1-nonphosphorylated = conditions: concentration: 1 μM, replicates: in singlicate; n = 1
# ABL1-phosphorylated = conditions: concentration: 1 μM, replicates: in singlicate; n = 1
# ABL2 = conditions: concentration: 1 μM, replicates: in singlicate; n = 1
# ACVR1B = conditions: concentration: 1 μM, replicates: in singlicate; n = 1
# ACVR1 = conditions: concentration: 1 μM, replicates: in singlicate; n = 1
# ACVR2A = conditions: concentration: 1 μM, replicates: in singlicate; n = 1
# ACVR2B = conditions: concentration: 1 μM, replicates: in singlicate; n = 1
# ACVRL1 = conditions: concentration: 1 μM, replicates: in singlicate; n = 1
# ADCK3 = system: T1, ADCK3; conditions: concentration: 1 μM, replicates: in singlicate; n = 1
# T1 construct: gene CABC1
# ADCK4 = conditions: concentration: 1 μM, replicates: in singlicate; n = 1
# AKT1 = conditions: concentration: 1 μM, replicates: in singlicate; n = 1
# AKT2 = conditions: concentration: 1 μM, replicates: in singlicate; n = 1
# AKT3 = conditions: concentration: 1 μM, replicates: in singlicate; n = 1
# ALK = conditions: concentration: 1 μM, replicates: in singlicate; n = 1
# AMPK-alpha1 = system: T2, AMPK-alpha1; conditions: concentration: 1 μM, replicates: in singlicate; n = 1
# T2 construct: gene PRKAA1
# AMPK-alpha2 = system: T3, AMPK-alpha2; conditions: concentration: 1 μM, replicates: in singlicate; n = 1
# T3 construct: gene PRKAA2
# ANKK1 = conditions: concentration: 1 μM, replicates: in singlicate; n = 1
# ARK5 = system: T4, ARK5; conditions: concentration: 1 μM, replicates: in singlicate; n = 1
# T4 construct: gene NUAK1
# ASK1 = system: T5, ASK1; conditions: concentration: 1 μM, replicates: in singlicate; n = 1
# T5 construct: gene MAP3K5
# [1] = concentration: 1 μM, replicates: in singlicate
# 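Also: KINOMEscan kinase panel screen.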
smiles,measurement,setting,value
CN(c1ccc2c(c1)nc(NCc1ccccc1)n2C)c1ccnc(Nc2ccc(CS(C)(=O)=O)cc2)n1.Cl [GW811603],%Inh,AAK1; [1],16%
same,%Inh,ABL1-nonphosphorylated,98.9%
same,%Inh,ABL1-phosphorylated,66%
same,%Inh,ABL2,54%
same,%Inh,ACVR1B,0%
same,%Inh,ACVR1,0%
same,%Inh,ACVR2A,0%
same,%Inh,ACVR2B,0%
same,%Inh,ACVRL1,0%
same,%Inh,ADCK3,0%
same,%Inh,ADCK4,7%
same,%Inh,AKT1,0%
same,%Inh,AKT2,0%
same,%Inh,AKT3,1%
same,%Inh,ALK,49%
same,%Inh,AMPK-alpha1,2%
same,%Inh,AMPK-alpha2,0%
same,%Inh,ANKK1,0%
same,%Inh,ARK5,0%
same,%Inh,ASK1,9%
CCn1c(-c2nonc2N)nc2c(-c3ccccc3)ncc(OCCCN)c21.O=C(O)C(F)(F)F.O=C(O)C(F)(F)F [GSK260205],%Inh,AAK1; [1],14%
same,%Inh,ABL1-nonphosphorylated,0%
same,%Inh,ABL1-phosphorylated,9%
same,%Inh,ABL2,16%
same,%Inh,ACVR1B,61%
same,%Inh,ACVR1,38%
same,%Inh,ACVR2A,0%
same,%Inh,ACVR2B,0%
same,%Inh,ACVRL1,0%
same,%Inh,ADCK3,46%
same,%Inh,ADCK4,26%
same,%Inh,AKT1,72%
same,%Inh,AKT2,75%
same,%Inh,AKT3,74%
same,%Inh,ALK,25%
same,%Inh,AMPK-alpha1,0%
same,%Inh,AMPK-alpha2,0%
same,%Inh,ANKK1,0%
same,%Inh,ARK5,0%
same,%Inh,ASK1,0%
COc1cc(Nc2ccnc3cc(-c4ccncc4)ccc23)cc(OC)c1OC.Cl [GW494610],%Inh,AAK1; [1],0%
same,%Inh,ABL1-nonphosphorylated,97.9%
same,%Inh,ABL1-phosphorylated,99.4%
same,%Inh,ABL2,93%
same,%Inh,ACVR1B,86%
same,%Inh,ACVR1,99.5%
same,%Inh,ACVR2A,0%
same,%Inh,ACVR2B,54%
same,%Inh,ACVRL1,88%
same,%Inh,ADCK3,98.6%
same,%Inh,ADCK4,14%
same,%Inh,AKT1,0%
same,%Inh,AKT2,10%
same,%Inh,AKT3,0%
same,%Inh,ALK,29%
same,%Inh,AMPK-alpha1,5%
same,%Inh,AMPK-alpha2,32%
same,%Inh,ANKK1,0%
same,%Inh,ARK5,12%
same,%Inh,ASK1,0%
COc1cccc2c(-c3ccncc3)c(-c3ccc(F)cc3)nn12 [GW468513],%Inh,AAK1; [1],10%
same,%Inh,ABL1-nonphosphorylated,0%
same,%Inh,ABL1-phosphorylated,0%
same,%Inh,ABL2,5%
same,%Inh,ACVR1B,76%
same,%Inh,ACVR1,31%
same,%Inh,ACVR2A,0%
same,%Inh,ACVR2B,3%
same,%Inh,ACVRL1,3%
same,%Inh,ADCK3,43%
same,%Inh,ADCK4,38%
same,%Inh,AKT1,0%
same,%Inh,AKT2,34%
same,%Inh,AKT3,5%
same,%Inh,ALK,27%
same,%Inh,AMPK-alpha1,0%
same,%Inh,AMPK-alpha2,18%
same,%Inh,ANKK1,11%
same,%Inh,ARK5,19%
same,%Inh,ASK1,0%
Cc1cc(-c2c(-c3ccc(F)cc3)ncn2CCCN2CCOCC2)nc(N)n1 [SB-222517],%Inh,AAK1; [1],14%
same,%Inh,ABL1-nonphosphorylated,37%
same,%Inh,ABL1-phosphorylated,18%
same,%Inh,ABL2,0%
same,%Inh,ACVR1B,21%
same,%Inh,ACVR1,0%
same,%Inh,ACVR2A,0%
same,%Inh,ACVR2B,0%
same,%Inh,ACVRL1,0%
same,%Inh,ADCK3,1%
same,%Inh,ADCK4,0%
same,%Inh,AKT1,16%
same,%Inh,AKT2,0%
same,%Inh,AKT3,23%
same,%Inh,ALK,0%
same,%Inh,AMPK-alpha1,10%
same,%Inh,AMPK-alpha2,27%
same,%Inh,ANKK1,0%
same,%Inh,ARK5,0%
same,%Inh,ASK1,0%
CN(c1ccc(NC(=O)N2CCN(CCCN3CCOCC3)CC2)cc1)c1ccnc(Nc2ccc(CS(C)(=O)=O)cc2)n1.Cl [GW830899],%Inh,AAK1; [1],55%
same,%Inh,ABL1-nonphosphorylated,72%
same,%Inh,ABL1-phosphorylated,60%
same,%Inh,ABL2,8%
same,%Inh,ACVR1B,0%
same,%Inh,ACVR1,0%
same,%Inh,ACVR2A,23%
same,%Inh,ACVR2B,45%
same,%Inh,ACVRL1,0%
same,%Inh,ADCK3,3%
same,%Inh,ADCK4,5%
same,%Inh,AKT1,0%
same,%Inh,AKT2,0%
same,%Inh,AKT3,0%
same,%Inh,ALK,0%
same,%Inh,AMPK-alpha1,0%
same,%Inh,AMPK-alpha2,12%
same,%Inh,ANKK1,0%
same,%Inh,ARK5,0%
same,%Inh,ASK1,0%
O=C(O)C(F)(F)F.O=c1[nH]ccc2nc(N[C@@H]3CCNC3)nc(Nc3cc(Cl)cc(Cl)c3)c12 [GSK2188764],%Inh,AAK1; 1 µM,89%
same,%Inh,ABL1-nonphosphorylated,9%
same,%Inh,ABL1-phosphorylated,11%
same,%Inh,ABL2,0%
same,%Inh,ACVR1B,0%
same,%Inh,ACVR1,0%
same,%Inh,ACVR2A,0%
same,%Inh,ACVR2B,0%
same,%Inh,ACVRL1,0%
same,%Inh,ADCK3,25%
same,%Inh,ADCK4,14%
same,%Inh,AKT1,0%
same,%Inh,AKT2,0%
same,%Inh,AKT3,0%
same,%Inh,ALK,90.5%
same,%Inh,AMPK-alpha1,87%
same,%Inh,AMPK-alpha2,90%
same,%Inh,ANKK1,97.1%
same,%Inh,ARK5,99.5%
same,%Inh,ASK1,0%
Cl.N#CCc1ccc(Nc2nccc(Nc3ccc(Oc4ccccc4)cc3)n2)cc1 [GW639905],%Inh,AAK1; [1],7%
same,%Inh,ABL1-nonphosphorylated,0%
same,%Inh,ABL1-phosphorylated,9%
same,%Inh,ABL2,13%
same,%Inh,ACVR1B,0%
same,%Inh,ACVR1,26%
same,%Inh,ACVR2A,100%
same,%Inh,ACVR2B,0%
same,%Inh,ACVRL1,0%
same,%Inh,ADCK3,6%
same,%Inh,ADCK4,72%
same,%Inh,AKT1,0%
same,%Inh,AKT2,4%
same,%Inh,AKT3,0%
same,%Inh,ALK,40%
same,%Inh,AMPK-alpha1,0%
same,%Inh,AMPK-alpha2,0%
same,%Inh,ANKK1,98.9%
same,%Inh,ARK5,0%
same,%Inh,ASK1,0%
CSc1ccc(NC2=C(c3ccc(Cl)cc3)C(=O)NC2=O)cc1 [SB-317658],%Inh,AAK1; [1],0%
same,%Inh,ABL1-nonphosphorylated,0%
same,%Inh,ABL1-phosphorylated,0%
same,%Inh,ABL2,0%
same,%Inh,ACVR1B,13%
same,%Inh,ACVR1,0%
same,%Inh,ACVR2A,15%
same,%Inh,ACVR2B,0%
same,%Inh,ACVRL1,23%
same,%Inh,ADCK3,1%
same,%Inh,ADCK4,0%
same,%Inh,AKT1,9%
same,%Inh,AKT2,8%
same,%Inh,AKT3,10%
same,%Inh,ALK,0%
same,%Inh,AMPK-alpha1,23%
same,%Inh,AMPK-alpha2,30%
same,%Inh,ANKK1,3%
same,%Inh,ARK5,0%
same,%Inh,ASK1,0%

# Reference: article PMC5540273 (PLoS ONE, 2017)
